Holding throughout (assay): NCI-60 one-dose screen, 48 h (100 = growth as untreated, 0 = no growth, -100 = all killed)
One test has as its system HCT-15 colon. To be noted: 10 µM unless noted.
The subject of a further test is HT29 colon. To be noted: 10 µM unless noted.
For another test, the system named is SNB-19 CNS. As to conditions: 10 µM unless noted.
A further test deals with U251 CNS. To be noted: 10 µM unless noted.
The next test has as its system PC-3 prostate. As to conditions: 10 µM unless noted.
Another test deals with SK-MEL-5 melanoma. To be noted: 10 µM unless noted.
In a further test the test system is UACC-62 melanoma. As to conditions: 10 µM unless noted.
The next test relates to LOX IMVI melanoma. To be noted: 10 µM unless noted.
The subject of a further test is SK-MEL-28 melanoma. As to conditions: 10 µM unless noted.
A further test relates to EKVX NSCLC. As to conditions: 10 µM.
The subject of another test is SN12C renal. As to conditions: 10 µM unless noted.
Another test has as its system UO-31 renal. To be noted: 10 µM unless noted.
A further test has as its system TK-10 renal. To be noted: 10 µM unless noted.
The subject of another test is ACHN renal. As to conditions: 10 µM unless noted.
A further test deals with A498 renal. To be noted: 10 µM unless noted.
The test system of a further test is CCRF-CEM leukemia. To be noted: 10 µM.
A further test relates to MOLT-4 leukemia. To be noted: 10 µM unless noted.
Another test deals with SNB-75 CNS. To be noted: 10 µM unless noted.
The subject of another test is SK-MEL-2 melanoma. To be noted: 10 µM unless noted.
For the next test, the system named is CAKI-1 renal. To be noted: 10 µM unless noted.

This is part of a sample that, as a whole, favours compounds with a hit. Of some 83,000 tested, about 20% had one in any assay.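 Treatment: one concentration, 48 hours, 96-well format. Scoring: percent growth, with anything below 10 considered active.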 Unmarked numbers belong to inactive results. Active and inactive are the calls of the source.

`COc1cc2cn3c4ccc(O)cc4[nH]c(=O)c3c2cc1OC`: the growth in the test with HCT-15 colon was 23.3%; with HT29 colon, -70.2% (active); in the test on SNB-19 CNS, 30.9%; in the test with U251 CNS, 12%; with PC-3 prostate, 66.4%; in the test with SK-MEL-5 melanoma, -90.7% (active). Further, the growth with UACC-62 melanoma is -9.19% (active); with LOX IMVI melanoma, 0.607% (active); in the test on SK-MEL-28 melanoma, 11.5%; with EKVX NSCLC it was 18.4%; in the test on SN12C renal it was 37%; in the test with UO-31 renal it was -32.2% (active). In addition, the growth with TK-10 renal was -22.6% (active); in the test on ACHN renal, -26% (active); in the test on A498 renal it was -20.6% (active); in the test with CCRF-CEM leukemia, 5.83% (active); in the test on MOLT-4 leukemia, -9.94% (active).

Take `C=C1CCC2C3(C)COC(c4ccccc4)OC3CCC2(C)C1C/C=C1/C(=O)OCC1O` (stereo not drawn): the growth was 61.9% with HCT-15 colon; 54.1% in the test on HT29 colon; 35.9% with SNB-75 CNS; 64.9% in the test on U251 CNS; 67.4% in the test on UACC-62 melanoma; 72.6% in the test on LOX IMVI melanoma. Moreover, the growth with SK-MEL-2 melanoma was 66.7%; in the test on EKVX NSCLC, 104%; in the test with SN12C renal it was 66.7%; with UO-31 renal it was 42.9%; with TK-10 renal, 105%; in the test on ACHN renal, 86.7%. In addition, in the test on CAKI-1 renal, the growth is 133%.

In the case of `O=C1CSC(c2ccccc2Cl)N1c1nnc(-c2ccncc2)o1` (stereo not drawn), the growth in the test on HCT-15 colon was 98.5%; in the test with HT29 colon, 98.4%; with SNB-75 CNS, 95.4%; in the test with U251 CNS, 96.6%; in the test on PC-3 prostate, 98.5%; in the test on UACC-62 melanoma, 92.3%. Besides, the growth with LOX IMVI melanoma was 102%; with SK-MEL-28 melanoma, 101%; in the test on SK-MEL-2 melanoma, 101%; with EKVX NSCLC it was 93.2%; with SN12C renal, 98.3%; with UO-31 renal, 90.8%. For the same compound, the growth in the test on ACHN renal is 94.3%; in the test on CAKI-1 renal it was 107%; in the test on A498 renal, 72.4%; in the test on CCRF-CEM leukemia, 102%; in the test on MOLT-4 leukemia it was 94.3%.

Turning to `COc1cc(-c2nn(-c3ccc(NC(=O)c4ccc(Cl)c(Cl)c4)cc3)cc2-c2ccncc2)ccc1Cl`, the growth with HCT-15 colon was 10.9%; with HT29 colon, -14.7% (active); in the test on SNB-19 CNS, 85.9%; with U251 CNS it was 48.7%; with PC-3 prostate it was 68.6%; in the test on SK-MEL-5 melanoma, 64.8%. Further, the growth with UACC-62 melanoma is 64.4%; in the test with LOX IMVI melanoma it was 35.9%; in the test on SK-MEL-28 melanoma it was 67.8%; in the test with EKVX NSCLC it was 73%; in the test with SN12C renal, 79.4%; in the test with UO-31 renal, 36.3%. Also, the growth in the test on TK-10 renal is 17.2%; in the test on ACHN renal it was 74.1%; in the test with CAKI-1 renal it was 44.4%; in the test on A498 renal, 81.4%; in the test with CCRF-CEM leukemia, 67.6%; with MOLT-4 leukemia it was 28.7%.

As for `CC(C)C(=O)c1ccc(Cl)s1`, the growth is 97.5% in the test on HCT-15 colon; 120% in the test on HT29 colon; 80.9% with SNB-75 CNS; 99.2% with U251 CNS; 103% in the test on PC-3 prostate; 92.8% with SK-MEL-5 melanoma. Moreover, the growth with UACC-62 melanoma was 100%; in the test on LOX IMVI melanoma it was 91%; in the test with SK-MEL-28 melanoma, 111%; in the test with SK-MEL-2 melanoma, 96.5%; with SN12C renal it was 99.3%; with UO-31 renal, 79.1%. Further, the growth is 104% in the test with ACHN renal, 107% in the test with CAKI-1 renal, 79.6% in the test with A498 renal and 97.4% in the test on MOLT-4 leukemia.

With `CCN(CC)c1ccc2nc3ccc(N=Nc4ccc(O)cc4)cc3[n+](-c3ccccc3)c2c1`, the growth in the test with HCT-15 colon is 65.6%; with HT29 colon, 28.9%; in the test with SNB-19 CNS, 73.3%; in the test with U251 CNS, 44.1%; in the test on PC-3 prostate, 48.3%; in the test on SK-MEL-5 melanoma, 46.3%. The growth with UACC-62 melanoma is 59.3%; with LOX IMVI melanoma, 36.5%; in the test with SK-MEL-2 melanoma, 76.8%; in the test with EKVX NSCLC, 77.6%; in the test with UO-31 renal it was 48.5%; in the test on TK-10 renal, 66.6%. Moreover, the growth in the test on ACHN renal is 60.2%; with CAKI-1 renal, 90.5%; in the test with A498 renal it was 75%; in the test with CCRF-CEM leukemia, 12.8%; in the test on MOLT-4 leukemia, 18.1%.

Consider `OCCN1CCN(CC/C=C2/c3ccccc3Sc3ccc(C(F)(F)F)cc32)CC1`, for which the growth is 71.1% in the test with HCT-15 colon; 15.8% in the test on HT29 colon; 56.5% with SNB-75 CNS; 41% with U251 CNS; 56.5% with SK-MEL-5 melanoma; 14.4% in the test on UACC-62 melanoma. Moreover, the growth in the test with LOX IMVI melanoma was 65.5%; in the test on SK-MEL-28 melanoma, 68%; in the test with SK-MEL-2 melanoma it was 79.8%; in the test with SN12C renal, 72.6%; in the test on UO-31 renal, 40.1%; with ACHN renal, 79%. The figures for the growth in the test on A498 renal and in the test on MOLT-4 leukemia were 79.2% and 41.3%, respectively.

Take `COc1cccc(-c2cc(-c3cc4ccccc4oc3=O)nc(N)n2)c1`: the growth in the test on HCT-15 colon was 107%; in the test with HT29 colon, 117%; in the test on SNB-19 CNS, 106%; with U251 CNS, 110%; in the test with PC-3 prostate it was 89.3%; with SK-MEL-5 melanoma, 95%. The growth with UACC-62 melanoma was 104%; in the test on LOX IMVI melanoma it was 95.4%; in the test on SK-MEL-28 melanoma it was 91.7%; with EKVX NSCLC it was 99.2%; in the test with SN12C renal it was 98.6%; in the test on UO-31 renal it was 55.8%. For the same compound, the growth was 74.5% in the test with TK-10 renal; 98.3% in the test with ACHN renal; 111% in the test on CAKI-1 renal; 127% in the test on A498 renal; 87.6% with CCRF-CEM leukemia; 91.4% with MOLT-4 leukemia.

For `COc1ccc2c(c1)cn1c3ccc(O)cc3[nH]c(=O)c21`, the growth in the test on HCT-15 colon was 2.24% (active); in the test with HT29 colon it was -43.1% (active); in the test with SNB-19 CNS it was 21.7%; in the test with U251 CNS, 10.5%; with PC-3 prostate it was 11%; in the test on SK-MEL-5 melanoma it was 13%. The growth in the test with UACC-62 melanoma is 39%; with LOX IMVI melanoma, 3.95% (active); in the test on SK-MEL-28 melanoma it was 27.9%; in the test with EKVX NSCLC, 47.9%; in the test on SN12C renal, 40.2%; in the test with UO-31 renal it was 23.3%. The growth with TK-10 renal was 13%; in the test on ACHN renal, 14.8%; with CAKI-1 renal it was 22.2%; in the test on A498 renal, 40.7%; in the test with CCRF-CEM leukemia it was 18.5%; with MOLT-4 leukemia it was 19.2%.

Values taken from PubChem BioAssay (NCI).
